Data reported in PubChem BioAssay (Tox21).
Where “and” joins values, the source holds several entries; their conditions need not be identical. Equal entries are not always repeated. Inconclusive results are not listed. Entries that show only a call come without a potency. The source holds several records for some structures; these can differ, active in one and inactive in another. Calls of active or inactive are those of the source. Unless noted, calls follow the shape of the dose curve; as a rule, active = well fitted curve in the direction sought with a large enough effect in the repeat runs; inconclusive = weak or mixed curves; inactive = no such curve, though single readings can be large; an effect the other way counts as inactive or inconclusive.

Key:
[1] = qHTS assay to identify small molecule antagonists of the estrogen related receptor (ERR) signaling pathway from Tox21 library - cell viability counter screen (AID 1224834); also: nearly all actives have a fitted effect of over 30% in size; also: potency is read from the fitted curve at half-maximal effect
Outline: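 Cytotoxicity of test substances is gauged in the same ERR cells used for the antagonist screen, after 17.5 h of compound treatment at 37 C, by CellTiter-Fluor fluorescence measured after 30 min.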

[2] = molecular target: Luciferin 4-monooxygenase (Photinus pyralis) (UniProt P08659); test: qHTS assay to identify small molecule inhibitors of firefly luciferase (AID 1224835); also: nearly all actives have a fitted effect of over 25% in size; also: potency is read from the fitted curve at half-maximal effect
Outline: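 Quantitative HTS format; KM concentrations of both substrates. Purified P. pyralis FLuc activity quantified from luminescence images.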

[3] = qHTS assay to identify small molecule agonists of the constitutive androstane receptor (CAR) signaling pathway - cell viability counter screen (AID 1224836); also: nearly all actives have a fitted effect of over 45% in size
Outline: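 Fluorescence from CellTiter-Fluor indicates live cells after 23 h exposure. The human hepatoma line expresses hCAR and a CYP2B6-2.2kb reporter. Incubation medium contains 0.75 uM PK11195 (final).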

[4] = qHTS assay to identify small molecule antagonists of the constitutive androstane receptor (CAR) signaling pathway - cell viability counter screen (AID 1224837); also: nearly all actives have a fitted effect of over 45% in size; also: potency is read from the fitted curve at half-maximal effect
Outline: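 Multiplexed cytotoxicity read-out for the CAR antagonist screen: double-stable HepG2-CYP2B6-hCAR cells co-treated with 50 nM CITCO (final) and compound over 15 concentrations, incubated 23 hr, then assessed by CellTiter-Fluor fluorescence.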

[5] = qHTS assay to identify small molecule antagonists of the estrogen related receptor signaling pathway with the pleiotropic PPARgamma coactivator (PGC) from Tox21 10K library - cell viability counter screen (AID 1224840; active = well fitted cell-killing curve with a large enough effect in the repeat runs, not every such curve was filed as active; also: nearly all actives have a fitted effect of over 40% in size; also: potency is read from the fitted curve at half-maximal effect)
Outline: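 Step one, plate 2,000 PGC/ERR cells per well; step two, incubate 6 h at 37 C/5% CO2; step three, pin-transfer compounds; step four, incubate 17.5 h; step five, add CellTiter-Fluor and read fluorescence after 30 min.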

[6] = qHTS assay to identify small molecule antagonists of the estrogen related receptor signaling pathway with the pleiotropic PPARgamma coactivator (PGC) from Tox21 10K library (AID 1224841; call rule not given here; also: actives are mostly falling curves and most rising ones were filed inactive; nearly all actives have a fitted effect of over 50% in size; also: potency is read from the fitted curve at half-maximal effect)
Outline: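 Antagonism in this quantitative HTS is taken from loss of luciferase signal in PGC/ERR cells. Cells (2,000/well) are treated with compounds in DMSO after a 6 h settling period and read by One-Glo luminescence after 18 h.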

[7] = qHTS assay to identify small molecule agonists of the estrogen related receptor signaling pathway with the pleiotropic PPARgamma coactivator (PGC) from Tox21 10K library (AID 1224842); also: nearly all actives have a fitted effect of over 15% in size
Outline: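 PGC/ERR reporter cells (NTP line) were seeded 2,000 per well, rested 6 h at 37 C/5% CO2, then pin-dosed with compounds in DMSO for 18 h at 37 C; luciferase read by One-Glo luminescence after 30 min at room temperature.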

[8] = molecular target: Thyrotropin receptor (Homo sapiens) (UniProt P16473); test: qHTS assay to identify small molecule agonists of the thyroid stimulating hormone receptor (TSHR) signaling pathway (AID 1224843; calls by dose curve; also: nearly all actives have a fitted effect of over 45% in size; also: potency is read from the fitted curve at half-maximal effect)
Outline: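 TSHR-expressing HEK293 cells (800 per well) were exposed to compounds for 30 min at room temperature. cAMP was then detected by HTRF competition with cAMP-d2 and anti-cAMP cryptate, read after 1 h at room temperature. Fifteen concentrations, triplicate.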

[9] = qHTS assay to identify small molecule agonists of the hypoxia (HIF-1) signaling pathway - cell viability counter screen (AID 1224844; calls by dose curve; also: nearly all actives have a fitted effect of over 50% in size; also: potency is read from the fitted curve at half-maximal effect)
Outline: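 Tox21 10K compounds were added to HRE-bla ME-180 cells (0.5% dialyzed FBS) and incubated 17 hrs at 37C; ATP-based CellTiter-Glo luminescence then reported cell viability in the same wells.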

[10] = qHTS assay to identify small molecule agonists of H2AX (AID 1224845; active = well fitted activation curve with a large enough effect in the signal ratio in the repeat runs, not every such curve was filed as active; the % refers to the signal ratio; also: potency is read from the fitted curve at half-maximal effect)
Outline: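 Wild-type CHO-K1 cells plated overnight, then exposed 3 hr at 37C to compounds at 15 concentrations (0.76% DMSO). Lysed, then HTRF anti-pH2AX(S139)-cryptate/anti-H2AX-d2 detection after 24 hr at room temperature; emissions 665 and 620 nm.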

[11] = qHTS assay to identify small molecule agonists of the hypoxia (HIF-1) signaling pathway (AID 1224846; active = well fitted activation curve with a large enough effect in the signal ratio in the repeat runs, not every such curve was filed as active; the % refers to the signal ratio)
Outline: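 Steps: seed ME-180 HRE-bla cells (2,000/well, 0.5% dialyzed FBS); incubate 5 hrs at 37C; pin-transfer compounds or DMSO; incubate 17 hrs; add LiveBLAzer B/G substrate CCF4-AM; measure reporter activation by FRET.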

[12] = qHTS assay to identify small molecule agonists of H2AX - cell viability counter screen (AID 1224847; calls by dose curve; also: nearly all actives have a fitted effect of over 30% in size; also: potency is read from the fitted curve at half-maximal effect)
Outline: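 Viability of CHO-K1 (wild type) cells after 3 hr compound exposure was measured by CellTiter-Glo luminescence.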

[13] = qHTS RealTime-Glo MT Cell Viability Assay in HEK293 cells - 32 hour (AID 1224868); also: nearly all actives have a fitted effect of over 50% in size; also: potency is read from the fitted curve at half-maximal effect
Outline: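 Reads taken at 0, 8, 16, 24, 32 and 40 h from the same wells. HEK293 cells (600/well) carried RealTime-Glo reagents from seeding, with compound added after a 5 h settle at 37 C.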

[14] = A CellTox Green Cytotoxicity Assay to monitor cytotoxicity in HEK293 cells - 0 hour (AID 1224869); also: nearly all actives have a fitted effect of over 50% in size
Outline: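 Cytotoxicity was tracked continuously in HEK293 cells by a DNA-binding dye excluded from viable cells. Compounds were transferred in DMSO 5 h after seeding; fluorescence was recorded at intervals up to 40 h.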

[15] = molecular target: Nuclear receptor subfamily 1 group I member 3 (Homo sapiens) (UniProt Q14994); test: qHTS assay to identify small molecule agonists of the constitutive androstane receptor (CAR) signaling pathway (AID 1224839); also: nearly all actives have a fitted effect of over 15% in size; also: potency is read from the fitted curve at half-maximal effect;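 as to activation: HepG2 cells stably carrying human CAR and a CYP2B6 luciferase reporter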
Outline: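 Stable hCAR/CYP2B6-2.2kb HepG2 line in DMEM with 10% FBS; compounds (15 concentrations) and 0.75 uM PK11195 final, 24 h at 37 C/5% CO2, then ONE-Glo luminescence after 30 min.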

[16] = qHTS RealTime-Glo MT Cell Viability Assay in HepG2 cells - 24 hour (AID 1224867); also: nearly all actives have a fitted effect of over 50% in size; also: potency is read from the fitted curve at half-maximal effect
Outline: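 HepG2 suspension premixed with RealTime-Glo reagents is plated at 600 cells per well and left 5 h at 37 C/5% CO2. Compounds in DMSO then go in, and bioluminescence reflecting viable cell number is recorded over 40 h.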

[17] = qHTS assay to identify small molecule agonists of the estrogen related receptor (ERR) signaling pathway from Tox21 library (AID 1224849; calls by dose curve; also: nearly all actives have a fitted effect of over 15% in size); conditions: ERR reporter cell line, ONE-Glo luciferase, 18 h
Outline: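 Agonist signal is luciferase luminescence from an ERR reporter cell line treated 18 h at 37 C with DMSO-dissolved compounds, read 30 min after ONE-Glo addition at room temperature.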

[18] = molecular target: Nuclear receptor subfamily 1 group I member 3 (Homo sapiens) (UniProt Q14994); test: qHTS assay to identify small molecule antagonists of the constitutive androstane receptor (CAR) signaling pathway (AID 1224838); also: nearly all actives have a fitted effect of over 40% in size; also: potency is read from the fitted curve at half-maximal effect
Outline: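 Compounds were titrated across 15 concentrations onto HepG2 cells double-stably expressing hCAR and a CYP2B6-2.2kb reporter, together with 50 nM CITCO (final). After 24 h at 37 C, luciferase activity was measured by luminescence.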

Chain of Nuclear receptor subfamily 1 group I member 3 (Homo sapiens) (Q14994 whole entry, looked up): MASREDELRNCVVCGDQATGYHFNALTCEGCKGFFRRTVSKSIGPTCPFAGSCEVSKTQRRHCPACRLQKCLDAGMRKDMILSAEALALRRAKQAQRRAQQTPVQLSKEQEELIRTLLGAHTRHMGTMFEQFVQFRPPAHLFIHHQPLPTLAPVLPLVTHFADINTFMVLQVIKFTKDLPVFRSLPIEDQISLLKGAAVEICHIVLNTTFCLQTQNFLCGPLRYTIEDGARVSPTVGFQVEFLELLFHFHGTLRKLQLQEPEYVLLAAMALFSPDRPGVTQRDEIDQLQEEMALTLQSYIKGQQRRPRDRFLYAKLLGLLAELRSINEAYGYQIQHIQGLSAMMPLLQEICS
Chain of Thyrotropin receptor (Homo sapiens) (P16473 whole entry, looked up): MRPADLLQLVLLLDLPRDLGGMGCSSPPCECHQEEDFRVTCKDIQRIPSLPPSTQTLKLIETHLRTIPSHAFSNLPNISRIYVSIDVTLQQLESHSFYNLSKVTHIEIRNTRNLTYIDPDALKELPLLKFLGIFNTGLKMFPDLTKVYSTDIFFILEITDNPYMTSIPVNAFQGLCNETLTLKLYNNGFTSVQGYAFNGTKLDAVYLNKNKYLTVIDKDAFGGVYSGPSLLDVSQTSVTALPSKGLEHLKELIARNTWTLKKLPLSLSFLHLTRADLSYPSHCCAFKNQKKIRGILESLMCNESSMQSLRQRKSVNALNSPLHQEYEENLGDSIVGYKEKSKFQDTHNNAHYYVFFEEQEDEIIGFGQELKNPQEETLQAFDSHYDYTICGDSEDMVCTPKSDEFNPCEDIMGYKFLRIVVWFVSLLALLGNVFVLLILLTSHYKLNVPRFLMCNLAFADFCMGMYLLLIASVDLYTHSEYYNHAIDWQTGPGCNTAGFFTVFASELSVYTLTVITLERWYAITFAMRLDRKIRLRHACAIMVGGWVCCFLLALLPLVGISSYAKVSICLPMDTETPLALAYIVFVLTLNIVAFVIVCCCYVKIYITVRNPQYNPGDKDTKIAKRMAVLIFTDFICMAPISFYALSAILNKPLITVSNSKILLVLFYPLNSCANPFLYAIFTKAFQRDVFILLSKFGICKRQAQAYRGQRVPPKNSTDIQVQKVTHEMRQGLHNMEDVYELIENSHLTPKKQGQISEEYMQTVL
Chain of Luciferin 4-monooxygenase (Photinus pyralis) (P08659 whole entry, looked up): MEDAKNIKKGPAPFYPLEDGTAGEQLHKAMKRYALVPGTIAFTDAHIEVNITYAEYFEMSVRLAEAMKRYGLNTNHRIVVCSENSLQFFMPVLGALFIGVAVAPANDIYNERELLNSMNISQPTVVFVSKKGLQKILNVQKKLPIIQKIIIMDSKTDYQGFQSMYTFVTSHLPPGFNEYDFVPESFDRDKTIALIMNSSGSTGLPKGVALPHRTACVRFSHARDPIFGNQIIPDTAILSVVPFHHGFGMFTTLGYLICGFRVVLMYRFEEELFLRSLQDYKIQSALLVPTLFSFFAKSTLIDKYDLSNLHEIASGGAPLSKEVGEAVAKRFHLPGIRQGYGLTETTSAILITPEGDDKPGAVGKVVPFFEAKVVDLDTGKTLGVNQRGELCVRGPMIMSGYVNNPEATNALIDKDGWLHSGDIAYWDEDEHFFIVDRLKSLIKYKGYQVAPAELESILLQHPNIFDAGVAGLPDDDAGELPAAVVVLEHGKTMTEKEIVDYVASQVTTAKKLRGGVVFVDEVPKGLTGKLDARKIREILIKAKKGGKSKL

Compound | Potency [1] | Potency [2] | Potency [3] | Potency [4] | Potency [5] | Potency [6] | Potency [7] | Potency [8] | Potency [9] | Potency [10] | outcome [11] | Potency [12] | Potency [13] | Potency [14] | Potency [15] | Potency [16] | activity change, positive = activation ([17]; at 92.4 µM (top of the series)) | Potency [18] | activity change, positive = activation ([17]; at 42.5 µM (top of the series))
OCC(O)CO | inactive | inactive | inactive | inactive | inactive | inactive | inactive | inactive | inactive | inactive | inactive | inactive | inactive | inactive |  |  |  |  | 
Brc1ccc(Oc2cc(Br)c(Br)cc2Br)c(Br)c1 | inactive | inactive | inactive | inactive | inactive | inactive | inactive |  | inactive | inactive | inactive | inactive | 43.6 µM (active) |  |  |  |  |  | 
Cc1ccccc1[N+](=O)[O-] | inactive | inactive | inactive | inactive | inactive |  |  | inactive | inactive | inactive | inactive | inactive | inactive |  | inactive | inactive |  |  | 
CCCCN(CC)c1c([N+](=O)[O-])cc(C(F)(F)F)cc1[N+](=O)[O-] | inactive | inactive | inactive | inactive | inactive | inactive | inactive | 8.77 µM (active) and 12.2 µM (active) | inactive | inactive | inactive | inactive | inactive |  |  | inactive |  |  | 
O=S(=O)(Oc1ccc(Cl)cc1)c1ccc(Cl)cc1 | inactive | inactive | inactive | inactive | inactive | inactive | inactive | inactive | inactive | inactive | inactive |  | inactive | inactive | 69.5 µM (active) and 48.6 µM (active) |  | -19.6% (inactive) and -8.56% (inactive) |  | 
CCOc1cc(Oc2ccc(C(F)(F)F)cc2Cl)ccc1[N+](=O)[O-] | inactive | inactive | inactive | inactive | inactive | 55.1 µM (active) and inactive | inactive |  | inactive | inactive | inactive | inactive |  | inactive | inactive | inactive |  |  | 
CC(C)(OOC(C)(C)c1ccccc1)c1ccccc1 | inactive | inactive | inactive | inactive | inactive | inactive | inactive | inactive | inactive |  | inactive | 99.3 µM (active) | inactive | inactive | 24 µM (active) and 8.63 µM (active) |  |  |  | 
CN(C)C(=O)Nc1ccc(Cl)cc1 | inactive | inactive | inactive | inactive | inactive |  |  | inactive | inactive | inactive | inactive | inactive | inactive | inactive | inactive | inactive |  |  | 
COC(=O)c1sccc1S(=O)(=O)NC(=O)Nc1nc(C)nc(OC)n1 | inactive | inactive | inactive | inactive | inactive |  |  | inactive | inactive | inactive | inactive | inactive | inactive |  | inactive | inactive |  |  | 
Nc1c(Cl)cc([N+](=O)[O-])cc1Cl | inactive | inactive | inactive | inactive | inactive | 48.9 µM (active) and 27.3 µM (active) | inactive |  | inactive | inactive | inactive |  | inactive | inactive | inactive |  |  |  | 
CCOC(=S)S | inactive |  | inactive | 32.6 µM (active) |  | inactive | inactive | inactive |  | 28.4 µM (active) |  |  | inactive |  | inactive | inactive | -20.1% (inactive) and -29.8% (inactive) | 24.3 µM (active) and 36.6 µM (active) | 
Nc1ccc(-c2ccc(N)c(N)c2)cc1N | 48.4 µM (active) | 35.5 µM (active) | inactive | inactive |  |  |  | inactive | inactive |  | inactive | inactive | inactive | inactive |  | inactive |  |  | 
O=P(Oc1ccccc1)(Oc1ccccc1)Oc1ccccc1 |  | inactive | inactive | inactive | inactive | 13.6 µM (active) | inactive | 12.1 µM (active) and 9.69 µM (active) | inactive | inactive | inactive |  | inactive | inactive | 21.6 µM (active) and 19.3 µM (active) |  |  |  | 
NNC(=S)NN |  | inactive | inactive | inactive |  | 62.8 µM (active) and 61.1 µM (active) | inactive | inactive |  | inactive |  |  | inactive | inactive |  | inactive |  |  | 
CCN(N=O)C(N)=O | inactive | inactive | inactive | inactive | inactive |  |  | inactive | inactive | inactive | inactive |  | inactive | inactive |  | inactive |  |  | 
CCC(C)c1cc([N+](=O)[O-])cc([N+](=O)[O-])c1O (configuration not stated) | inactive and 19.3 µM (active) | inactive |  |  | inactive and 17.2 µM (active) | inactive and 10.9 µM (active) | inactive | inactive | inactive | inactive | inactive | inactive and 28.4 µM (active) | inactive |  | inactive | inactive | -0.756% (inactive) and -61% (inactive) |  | 
C#CCOS(=O)OC1CCCCC1Oc1ccc(C(C)(C)C)cc1 (configuration not stated) | 4.33 µM (active) |  |  |  | inactive | 3.86 µM (active) and 3.06 µM (active) | inactive | 12.2 µM (active) and 24.3 µM (active) | 43.6 µM (active) | inactive |  | 4.5 µM (active) | 13.8 µM (active) and 19.5 µM (active) | inactive | inactive and 5.45 µM (active) |  | -66% (inactive) and -59.3% (inactive) |  | 
Oc1cc(Cl)ccc1Oc1ccc(Cl)cc1Cl | 24.9 µM (active) and 29.8 µM (active) | inactive |  |  | 24.9 µM (active) | 33.2 µM (active) | inactive |  | 50.1 µM (active) and inactive | inactive |  | 51.7 µM (active) and 43.8 µM (active) | 20 µM (active) | inactive | inactive | 42.2 µM [cytotoxic] (active) and 23.9 µM (active) | -47.1% (inactive) | 55.8 µM (active) and inactive | -45.8% (inactive)
Cc1cc(C)cc(C)c1 | inactive | inactive | inactive | inactive | inactive |  |  | inactive | inactive | inactive | inactive | inactive | inactive |  |  | inactive |  |  | 
N[C@@H](Cc1ccc(N(CCCl)CCCl)cc1)C(=O)O | inactive |  | inactive | inactive | inactive |  |  | inactive | 23.5 µM (active) and 23.9 µM (active) | 38.4 µM (active) and 43.8 µM (active) |  | inactive | 5.27 µM (active) |  |  |  |  |  | 
O=C(CCl)c1ccccc1 | inactive | inactive | inactive | inactive | inactive |  |  | 69.6 µM (active) | inactive | inactive | inactive |  | inactive and 49 µM (active) | inactive |  | inactive |  |  | 
CCc1cccc(CC)c1N(COC)C(=O)CCl |  | inactive | inactive | inactive | inactive |  |  | inactive | 47.4 µM (active) |  | inactive | inactive | inactive | inactive | 18.7 µM (active) and 19.3 µM (active) |  |  | inactive | 
O=[N+]([O-])c1c(Cl)c(Cl)c(Cl)c(Cl)c1Cl | inactive | inactive | inactive | inactive | inactive |  |  |  | inactive | inactive | inactive | inactive | inactive | inactive |  | inactive |  |  | 
